Source: PubChem BioAssay AID1159580 (chemical genetic matrix, 2015)
About 2,000 (36%) of roughly 5,500 compounds were called active. Inconclusive results (about 18%) are left out. Rule as the data show it: active = normalized growth mostly below about 0.91 (no sharp cut-off); inconclusive = no clear call, values can overlap the other calls; inactive = mostly above about 0.92. Some of the results follow.

Assay: chemical genetic growth profiling, strain panel (AID 1159580);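 also: tested at 20 µM; growth read once vehicle control cultures reached saturation at 30 °C; 1 = growth at the plate median or of vehicle wells; lower values mean less growth of the strain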
Settings: growth OD

Measured: normalized growth

CC(=O)CC(c1ccccc1)c1c(O)c2ccccc2oc1=O (configuration not stated)
inactive: S. cerevisiae deletion strains, locus YJR075W, strain HOC1, active compounds read low 0.981 | S. cerevisiae deletion strains, locus YKL009W, strain mrt4, active compounds read low 1 | S. cerevisiae deletion strains, locus YKL068W, active compounds read low 1 | S. cerevisiae deletion strains, locus YKL085W, strain MDH1 (second series), active compounds read low 0.954 | S. cerevisiae deletion strains, locus YKL085W, strain MDH1, active compounds read low 0.954 | S. cerevisiae deletion strains, locus YKL160W, strain elf1, active compounds read low 1 | S. cerevisiae deletion strains, locus YKL190W, strain CNB1, active compounds read low 1.01 | S. cerevisiae deletion strains, locus YKR001C, strain vps1, active compounds read low 1.02 | S. cerevisiae deletion strains, locus YKR026C, strain gcn3, active compounds read low 0.992 | S. cerevisiae deletion strains, locus YKR091W, strain srl3, active compounds read low 0.995 | S. cerevisiae deletion strains, locus YLL001W, strain dnm1, active compounds read low 0.993 | S. cerevisiae deletion strains, locus YLL026W, active compounds read low 0.988 | S. cerevisiae deletion strains, locus YLL041C, strain sdh2, active compounds read low 0.997 | S. cerevisiae deletion strains, locus YLR027C, strain aat2, active compounds read low 1 | S. cerevisiae deletion strains, locus YLR039C, strain RIC1, active compounds read low 0.986 | S. cerevisiae deletion strains, locus YLR058C, strain SHM2, active compounds read low 1.01 | S. cerevisiae deletion strains, locus YLR102C, strain apc9, active compounds read low 1.01 | S. cerevisiae deletion strains, locus YLR113W, strain HOG1, active compounds read low 0.922 | S. cerevisiae deletion strains, locus YLR221C, strain rsa3, active compounds read low 1.01 | S. cerevisiae deletion strains, locus YLR258W, strain gsy2, active compounds read low 1 | S. cerevisiae deletion strains, locus YLR262C, strain YPT6 (second series), active compounds read low 0.881 | S. cerevisiae deletion strains, locus YLR262C, strain YPT6, active compounds read low 0.99 | S. cerevisiae deletion strains, locus YLR268W, strain sec22, active compounds read low 1.03 | S. cerevisiae deletion strains, locus YLR320W, strain mms22, active compounds read low 1.01 | S. cerevisiae deletion strains, locus YLR330W, strain CHS5, active compounds read low 1 | S. cerevisiae deletion strains, locus YLR342W, strain FKS1 (second series), active compounds read low 1.02 | S. cerevisiae deletion strains, locus YLR342W, strain FKS1, active compounds read low 0.995 | S. cerevisiae deletion strains, locus YLR357W, strain rsc2, active compounds read low 1.03 | S. cerevisiae deletion strains, locus YLR370C, strain arc18, active compounds read low 0.993 | S. cerevisiae deletion strains, locus YLR371W, strain rom2, active compounds read low 1.02 | S. cerevisiae deletion strains, locus YLR384C, strain iki3, active compounds read low 0.986 | S. cerevisiae deletion strains, locus YLR418C, strain cdc73, active compounds read low 1.06 | S. cerevisiae deletion strains, locus YML016C, strain PPZ1, active compounds read low 1.01 | S. cerevisiae deletion strains, locus YML032C, strain rad52, active compounds read low 1.03 | S. cerevisiae deletion strains, locus YML120C, strain ndi1, active compounds read low 1 | S. cerevisiae deletion strains, locus YML124C, strain tub3, active compounds read low 1.01 | S. cerevisiae deletion strains, locus YMR058W, strain fet3, active compounds read low 1.01 | S. cerevisiae deletion strains, locus YMR078C, strain ctf18, active compounds read low 1.02 | S. cerevisiae deletion strains, locus YMR125W, strain sto1, active compounds read low 1.01 | S. cerevisiae deletion strains, locus YMR129W, active compounds read low 1 | S. cerevisiae deletion strains, locus YMR205C, strain PFK2, active compounds read low 1.01 | S. cerevisiae deletion strains, locus YMR223W, strain ubp8, active compounds read low 1.01 | S. cerevisiae deletion strains, locus YMR231W, strain pep5, active compounds read low 1 | S. cerevisiae deletion strains, locus YMR263W, strain SAP30, active compounds read low 1.01 | S. cerevisiae deletion strains, locus YMR307W, strain GAS1, active compounds read low 1.05 | S. cerevisiae deletion strains, locus YNL067W, strain RPL9B, active compounds read low 1.01 | S. cerevisiae deletion strains, locus YNL071W, strain lat1, active compounds read low 1 | S. cerevisiae deletion strains, locus YNL128W, strain TEP1, active compounds read low 1.03 | S. cerevisiae deletion strains, locus YNL153C, strain GIM3, active compounds read low 1 | S. cerevisiae deletion strains, locus YNL183C, strain NPR1, active compounds read low 0.942 | S. cerevisiae deletion strains, locus YNL209W, strain ssb2, active compounds read low 0.998 | S. cerevisiae deletion strains, locus YNL233W, strain BNI4, active compounds read low 1.01 | S. cerevisiae deletion strains, locus YNL248C, strain rpa49, active compounds read low 1.01 | S. cerevisiae deletion strains, locus YNL250W, strain rad50, active compounds read low 1.05 | S. cerevisiae deletion strains, locus YNL271C, strain bni1, active compounds read low 1.01 | S. cerevisiae deletion strains, locus YNL298W, strain CLA4, active compounds read low 1.03 | S. cerevisiae deletion strains, locus YNL307C, strain MCK1, active compounds read low 1.06 | S. cerevisiae deletion strains, locus YNL322C, strain KRE1 (second series), active compounds read low 0.989 | S. cerevisiae deletion strains, locus YNL322C, strain KRE1, active compounds read low 1.02 | S. cerevisiae deletion strains, locus YNR049C, strain mso1, active compounds read low 0.995 | S. cerevisiae deletion strains, locus YNR052C, strain pop2, active compounds read low 1.03 | S. cerevisiae deletion strains, locus YOL006C, strain TOP1, active compounds read low 1 | S. cerevisiae deletion strains, locus YOL012C, strain htz1 1.19 | S. cerevisiae deletion strains, locus YOL147C, strain pex11, active compounds read low 1.01 | S. cerevisiae deletion strains, locus YOR001W, strain rrp6, active compounds read low 1.02 | S. cerevisiae deletion strains, locus YOR061W, strain CKA2, active compounds read low 1.01 | S. cerevisiae deletion strains, locus YOR069W, strain VPS5, active compounds read low 1 | S. cerevisiae deletion strains, locus YOR070C, strain gyp1, active compounds read low 0.996 | S. cerevisiae deletion strains, locus YOR080W, strain dia2, active compounds read low 1 | S. cerevisiae deletion strains, locus YOR083W, strain WHI5, active compounds read low 1.01 | S. cerevisiae deletion strains, locus YOR106W, strain vam3, active compounds read low 0.992 | S. cerevisiae deletion strains, locus YOR136W, strain idh2, active compounds read low 1.03 | S. cerevisiae deletion strains, locus YOR144C, strain elg1, active compounds read low 1.01 | S. cerevisiae deletion strains, locus YOR184W, strain ser1, active compounds read low 1.04 | S. cerevisiae deletion strains, locus YOR231W, strain MKK1, active compounds read low 0.983 | S. cerevisiae deletion strains, locus YOR265W, strain rbl2, active compounds read low 0.984 | S. cerevisiae deletion strains, locus YOR270C, strain vph1, active compounds read low 1.02 | S. cerevisiae deletion strains, locus YOR290C, strain snf2, active compounds read low 1.01 | S. cerevisiae deletion strains, locus YOR316C, strain cot1, active compounds read low 1.01 | S. cerevisiae deletion strains, locus YPL051W, strain arl3, active compounds read low 0.994 | S. cerevisiae deletion strains, locus YPL055C, strain LGE1, active compounds read low 1.05 | S. cerevisiae deletion strains, locus YPL078C, strain atp4, active compounds read low 1.02 | S. cerevisiae deletion strains, locus YPL106C, strain sse1, active compounds read low 1.02 | S. cerevisiae deletion strains, locus YPL240C, strain hsp82, active compounds read low 1 | S. cerevisiae deletion strains, locus YPL241C, strain CIN2, active compounds read low 1.01 | S. cerevisiae deletion strains, locus YPL256C, strain CLN2, active compounds read low 0.955 | S. cerevisiae deletion strains, locus YPR119W, strain clb2, active compounds read low 1.01 | S. cerevisiae deletion strains, locus YPR141C, strain kar3, active compounds read low 1.01 | S. cerevisiae deletion strains, locus YPR163C, strain tif3, active compounds read low 1.02 | S. cerevisiae deletion strains, locus YPR167C, strain met16, active compounds read low 1.01 | S. cerevisiae deletion strains, strain wtn01, active compounds read low 1 | S. cerevisiae strains, strain wild type, active compounds read low 1.02
